Source: PubChem BioAssay
Gli-Sufu block: antagonists of Gli-Sufu signaling; AID 588413; Sufu-KO-LIGHT fibroblasts, Gli luciferase reporter luminescence; inhibition, % at 5 µM; 0.74% of 340,000 active;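 active = inhibition above about 55%, limit read from the data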
Mdm2 MdmX PPI: inhibitors of human Mdm2/MdmX interaction. O15151+Q00987. SaOS-2 split-luciferase Mdm2/MdmX complementation, luminescence. inhibition, % at 8 µM. 3% of 330,000 active. AID 485346;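 active = inhibition of at least 50% at 8 µM in the primary screen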
Target sequence (O15151 whole entry, looked up): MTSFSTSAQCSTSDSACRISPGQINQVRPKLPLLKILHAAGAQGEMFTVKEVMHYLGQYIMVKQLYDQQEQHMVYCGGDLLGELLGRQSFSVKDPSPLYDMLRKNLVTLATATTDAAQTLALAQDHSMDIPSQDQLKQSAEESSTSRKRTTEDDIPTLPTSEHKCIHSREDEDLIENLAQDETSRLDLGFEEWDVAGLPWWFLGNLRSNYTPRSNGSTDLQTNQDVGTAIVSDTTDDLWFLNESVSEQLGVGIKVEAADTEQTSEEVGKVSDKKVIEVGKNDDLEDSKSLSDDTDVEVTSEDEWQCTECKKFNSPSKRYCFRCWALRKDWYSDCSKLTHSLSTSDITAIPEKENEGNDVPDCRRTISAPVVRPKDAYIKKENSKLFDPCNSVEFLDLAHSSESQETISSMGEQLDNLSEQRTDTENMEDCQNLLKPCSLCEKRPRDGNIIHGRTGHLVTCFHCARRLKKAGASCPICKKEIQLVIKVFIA
Target sequence (Q00987 whole entry, looked up): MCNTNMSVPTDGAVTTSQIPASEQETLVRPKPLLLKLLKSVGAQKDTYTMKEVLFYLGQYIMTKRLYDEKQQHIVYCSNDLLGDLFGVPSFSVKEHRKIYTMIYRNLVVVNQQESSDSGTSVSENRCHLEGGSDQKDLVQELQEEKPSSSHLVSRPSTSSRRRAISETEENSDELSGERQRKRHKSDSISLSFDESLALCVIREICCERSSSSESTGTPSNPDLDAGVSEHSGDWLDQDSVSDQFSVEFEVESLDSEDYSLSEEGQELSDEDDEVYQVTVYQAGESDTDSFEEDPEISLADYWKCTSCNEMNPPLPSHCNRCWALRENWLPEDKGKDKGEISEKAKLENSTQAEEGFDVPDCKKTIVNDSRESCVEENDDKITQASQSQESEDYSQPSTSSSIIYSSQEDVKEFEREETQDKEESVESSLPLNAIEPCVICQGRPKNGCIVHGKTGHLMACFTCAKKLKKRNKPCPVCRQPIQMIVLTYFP
Jurkat NFkB inh: inhibitors of the PMA/ionomycin-induced NF-kB reporter in Jurkat cells; PMA/ionomycin-induced NF-kB luciferase reporter, luminescence; inhibition, % at 4 µM; 0.53% of 330,000 active; in the data active = inhibition above about 50%
CSC inhib: cancer stem cell inhibition; 1.1% of 300,000 active; cancer stem cell-like cells viability, luminescence; AID 2717; inhibition, % at 7.5 µM; in the data active = inhibition above about 75%; tested in HMLE shEcad cells
Beta cell apopt: blocks beta cell apoptosis. INS-1E cytokine-induced death, ATP luminescence, 48 h; percent of positive-control rescue, neutral wells zero. AID 435005. 0.8% of 300,000 active. protection from apoptosis, % (no concentration beside the values);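 active = Every replicate reaches about 75%, or at least half do and their mean reaches it too, limit read from the data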;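 also: higher means more ATP so stronger rescue from cytokine killing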
697 NFkB inh: inhibitors of the PMA/ionomycin-induced NF-kB reporter in 697 B cells. 697 B-cell NF-kB luciferase reporter, 16 h. inhibition, % at 4 µM. 0.33% of 330,000 active; in the data active = inhibition above about 35%
Gli-Sufu confirm: Gli-SUFU antagonism confirmation, single concentration. Sufu-KO-LIGHT cells, Gli luciferase reporter, luminescence. inhibition, % at 5 µM. 40% of 2,500 active. AID 602428. shares compounds with Gli-Sufu block;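 active = mean inhibition at 5 µM reaching about 45%, limit read from the data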
SufuKO cytotox: cytotoxicity counter-screen for Gli-SUFU antagonists; shares compounds with Gli-Sufu block; Sufu-KO-LIGHT cells cytotoxicity, ATP luminescence; cytotoxicity, % at 5 µM; 32% of 2,500 active; AID 651994;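 active = mean cytotoxicity at 5 µM above about 25%, limit read from the data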;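 also: cells exposed to compound overnight for roughly 16 to 18 hours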
Wnt3a counter: counter-screen for Gli-SUFU antagonists: Wnt3a reporter inhibition; shares compounds with Gli-Sufu block; Wnt-LIGHT cells, Wnt3a-driven luciferase reporter, luminescence; inhibition, % at 6.25 µM; 20% of 2,500 active; AID 651995;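 active = mean inhibition above about 25%, limit read from the data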
A number is an active result. This is a sample that favours compounds with a hit; in the whole collection about 4.5% have one here.

Results for Cc1ccc(-c2cn(-c3ccc(SC(F)F)cc3)c3[n+]2CCC3)cc1 ?
Gli-Sufu block: 76; Mdm2 MdmX PPI: inactive; Jurkat NFkB inh: inactive; Beta cell apopt: 82; 697 NFkB inh: inactive; Gli-Sufu confirm: 80; SufuKO cytotox: 39; Wnt3a counter: inactive

What do the screens show for `O=C(NCc1ccc(F)cc1)C(=O)NCC1OCCCN1S(=O)(=O)c1cccs1` (stereo not given)?
Gli-Sufu block: 99; Mdm2 MdmX PPI: inactive; Jurkat NFkB inh: inactive; CSC inhib: inactive; Beta cell apopt: inactive; 697 NFkB inh: inactive; Gli-Sufu confirm: inactive; SufuKO cytotox: inactive; Wnt3a counter: inactive

How did O=C(CNC(=S)N(Cc1ccc(F)cc1)C1CCCCC1)NC1CC1 do in these assays?
Gli-Sufu block: 59; Mdm2 MdmX PPI: inactive; Jurkat NFkB inh: inactive; Beta cell apopt: inactive; 697 NFkB inh: inactive; Gli-Sufu confirm: inactive; SufuKO cytotox: inactive; Wnt3a counter: inactive

How did CN(Cc1cccs1)C(=O)c1cccc(S(=O)(=O)N2CCCCCC2)c1 do in these assays?
Gli-Sufu block: inactive; Mdm2 MdmX PPI: inactive; Jurkat NFkB inh: inactive; CSC inhib: inactive; Beta cell apopt: inactive; 697 NFkB inh: inactive

How did Cc1ccc(C(=O)NC(=S)N(C)C2CCCCC2)cc1 do in these assays?
Gli-Sufu block: inactive; Mdm2 MdmX PPI: inactive; Jurkat NFkB inh: inactive; CSC inhib: inactive; Beta cell apopt: inactive; 697 NFkB inh: inactive

How did COc1ccc(CCNC(=O)C(=O)NCC2OCCN2S(=O)(=O)c2cccs2)cc1 (stereo not given) do in these assays?
Gli-Sufu block: inactive; Mdm2 MdmX PPI: inactive; Jurkat NFkB inh: inactive; CSC inhib: inactive; Beta cell apopt: inactive; 697 NFkB inh: inactive

Results for CCCCC(=O)N1CCN(c2nc3ccc(Cl)cc3s2)CC1 ?
Gli-Sufu block: inactive; Mdm2 MdmX PPI: inactive; Jurkat NFkB inh: inactive; CSC inhib: inactive; 697 NFkB inh: inactive

Results for Cc1cccc(NC(=O)NCCc2c[nH]c3ccccc23)c1 ?
Gli-Sufu block: 60; Mdm2 MdmX PPI: inactive; Jurkat NFkB inh: inactive; CSC inhib: inactive; Beta cell apopt: inactive; 697 NFkB inh: inactive; Gli-Sufu confirm: inactive; SufuKO cytotox: inactive; Wnt3a counter: inactive

Results for CC(C(=O)Nc1ccc(N2CCOCC2)cc1)N1C(=O)NC(C)(C)C1=O (stereo not given) ?
Gli-Sufu block: inactive; Mdm2 MdmX PPI: inactive; Jurkat NFkB inh: inactive; CSC inhib: inactive; Beta cell apopt: inactive; 697 NFkB inh: inactive

How did C/C=C/C(=O)Nc1cccc(C2=NOC3(C2)C[C@H](C(N)=O)N(C(=O)c2ccccc2C(=O)c2ccccc2)C3)c1 (stereo not given in full) do in these assays?
Mdm2 MdmX PPI: inactive; Jurkat NFkB inh: inactive; 697 NFkB inh: inactive

How did N=C(N)c1ccc(/C=C/c2ccc(C(=N)N)cc2O)cc1 do in these assays?
Gli-Sufu block: inactive; Mdm2 MdmX PPI: inactive; Jurkat NFkB inh: inactive; CSC inhib: inactive; Beta cell apopt: inactive; 697 NFkB inh: inactive

What do the screens show for `Cc1ccc(C(=O)C=Cc2cccc(C)c2)cc1`?
Gli-Sufu block: inactive

What do the screens show for `COc1ccc(C2=CC(=O)CC(c3ccc(OC)cc3)C2)cc1` (stereo not given)?
Gli-Sufu block: inactive; Mdm2 MdmX PPI: inactive; Jurkat NFkB inh: inactive; CSC inhib: inactive; Beta cell apopt: inactive; 697 NFkB inh: inactive

Results for CN(C)CCNC(=O)Cc1ncc(C(F)(F)F)cc1Cl ?
Gli-Sufu block: inactive; Mdm2 MdmX PPI: inactive; Jurkat NFkB inh: inactive; CSC inhib: inactive; Beta cell apopt: inactive; 697 NFkB inh: inactive

Results for COc1ccccc1N1CCN(c2ncc(C(=O)N3CCN(c4cccc(Cl)c4)CC3)c3ccccc23)CC1 ?
Gli-Sufu block: 61; Mdm2 MdmX PPI: inactive; Jurkat NFkB inh: inactive; CSC inhib: inactive; Beta cell apopt: 89; 697 NFkB inh: inactive; Gli-Sufu confirm: 67; SufuKO cytotox: inactive; Wnt3a counter: inactive

Results for O=S(=O)(Nc1ccc(O)c(Sc2nc3ccccc3s2)c1)c1ccc(F)cc1 ?
Gli-Sufu block: inactive; Mdm2 MdmX PPI: inactive; Jurkat NFkB inh: inactive; CSC inhib: inactive; Beta cell apopt: inactive; 697 NFkB inh: inactive

How did O=C1NC(c2cccc3ccccc23)Nc2ccc(Cl)cc21 (stereo not given) do in these assays?
Gli-Sufu block: 61; Gli-Sufu confirm: 59; SufuKO cytotox: 64; Wnt3a counter: inactive

How did O=C(Cc1c(F)cccc1Cl)OCC(=O)c1ccc[nH]1 do in these assays?
Gli-Sufu block: 56; Mdm2 MdmX PPI: inactive; Jurkat NFkB inh: inactive; CSC inhib: inactive; Beta cell apopt: inactive; 697 NFkB inh: inactive; Gli-Sufu confirm: inactive; SufuKO cytotox: inactive; Wnt3a counter: inactive

How did O=C(CSCC(=O)Nc1nc(-c2ccc3c(c2)OCO3)cs1)Nc1nccs1 do in these assays?
Gli-Sufu block: inactive; Mdm2 MdmX PPI: inactive; Jurkat NFkB inh: inactive; CSC inhib: inactive; Beta cell apopt: inactive; 697 NFkB inh: inactive

What do the screens show for `Cc1cc(C)c(C#N)c(SCC2COc3ccccc3O2)n1` (stereo not given)?
Gli-Sufu block: inactive; Mdm2 MdmX PPI: inactive; Jurkat NFkB inh: inactive; CSC inhib: inactive; Beta cell apopt: inactive; 697 NFkB inh: inactive

How did COc1cccc(-c2nnc(NC(=O)c3ccc(S(=O)(=O)N4CCOCC4)cc3)o2)c1 do in these assays?
Gli-Sufu block: inactive; Mdm2 MdmX PPI: inactive; Jurkat NFkB inh: inactive; CSC inhib: inactive; Beta cell apopt: inactive; 697 NFkB inh: inactive

How did Cc1cc[n+](C(C)C(=O)c2ccc(-c3ccccc3)cc2)cc1 (stereo not given) do in these assays?
Gli-Sufu block: 82; Mdm2 MdmX PPI: inactive; Jurkat NFkB inh: inactive; CSC inhib: inactive; Beta cell apopt: 99; 697 NFkB inh: inactive; Gli-Sufu confirm: 75; SufuKO cytotox: 27; Wnt3a counter: inactive

How did COc1ccc2[nH]c3c(c2c1)CCN1C(=O)C(CC(=O)NCCC2=CCCCC2)C[C@H](C(=O)N2CCCCC2)[C@@]31C (stereo not given in full) do in these assays?
Gli-Sufu block: inactive; Mdm2 MdmX PPI: inactive; 697 NFkB inh: inactive

How did O=C(OCN1C(=O)c2ccccc2C1=O)c1cc(S(=O)(=O)N2CCOCC2)ccc1F do in these assays?
Gli-Sufu block: inactive; Mdm2 MdmX PPI: inactive; Jurkat NFkB inh: inactive; 697 NFkB inh: inactive

How did O=C(CCCn1cncn1)N1CCCC(N2CCN(c3ccc(F)cc3)CC2)C1 (stereo not given) do in these assays?
Gli-Sufu block: inactive; Mdm2 MdmX PPI: inactive; Jurkat NFkB inh: inactive; CSC inhib: inactive; Beta cell apopt: inactive; 697 NFkB inh: inactive
